We go through seven compounds from PubChem BioAssay (Tox21).

A short description of test [1]: qHTS assay to test for compound auto fluorescence at 535 nm (green) in HEK293 cells (AID 720680). In general terms: Quantitative high-throughput screening tests each substance at several concentrations.
The nature of test [2]: qHTS assay to test for compound auto fluorescence at 460 nm (blue) in HEK293 cell free culture (AID 720681). In short, it runs like this:
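Blue fluorescence (Ex 405/Em 460 nm, triamterene-equivalent) was read immediately after pin transfer of compound or DMSO into medium (DMEM, 10% FBS) without cells.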

Test [3] in a line: qHTS assay to test for compound auto fluorescence at 535 nm (green) in HEK293 cell free culture (AID 720682). An outline of the steps:
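Cell-free medium (DMEM, 10% FBS) receives compound or DMSO by pintool. Plate read directly at Ex 485/Em 535 nm. Signal converted to fluorescein equivalency.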

Test [4] is described as follows: qHTS assay to test for compound auto fluorescence at 590 nm (red) in HEK293 cell free culture (AID 720683). In short, it runs like this: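 Red-channel autofluorescence of compounds in culture medium (DMEM, 10% FBS), no cells, measured at 540/590 nm. Rose Bengal sodium is the reference fluorophore for equivalence.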
Test [5] in a line: qHTS assay to test for compound auto fluorescence at 590 nm (red) in HepG2 cell free culture (AID 720684). In short, it runs like this: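 No cells present: MEM + 10% FBS only. Compound pinned in, red label read (540/590 nm). Activity = fluorescence equivalent to Rose Bengal sodium.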
Test [6] is described as follows: qHTS assay to test for compound auto fluorescence at 460 nm (blue) in HepG2 cell free culture (AID 720685). An outline of the steps:
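Cell-free plates of MEM plus 10% FBS received 23 nL compound or DMSO vehicle; blue-channel (405/460 nm) intensity scored against triamterene as reference fluorophore.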

The nature of test [7]: qHTS assay to test for compound auto fluorescence at 535 nm (green) in HepG2 cell free culture (AID 720686).
A short description of test [8]: qHTS assay to test for compound auto fluorescence at 460 nm (blue) in HepG2 cells (AID 720687). In short, it runs like this:
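Blue-channel autofluorescence (Ex/Em 405/460 nm, triamterene-equivalent) was measured after 1 hr compound exposure at 37 C, 5% CO2. Cells were HepG2, plated overnight at 37 C in MEM plus 10% FBS.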

The target of test [9] is Glucocorticoid receptor (Homo sapiens) (UniProt P04150). In words: qHTS assay to identify small molecule agonists of the glucocorticoid receptor (GR) signaling pathway (AID 720691; active means well fitted activation curve with a large enough effect in the signal ratio in the repeat runs, not every such curve was filed as active; the % refers to the signal ratio). In short, it runs like this:
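Measures GR pathway activation through a GRE-beta-lactamase reporter stably integrated in HeLa cells, with 18 h compound treatment at 37 C and fluorescence detection using a FRET substrate.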

Test [10] is described as follows: qHTS assay to identify small molecule antagonists of the glucocorticoid receptor (GR) signaling pathway - cell viability counter screen (AID 720693). Further: nearly all actives have a fitted effect of over 55% in size. Further: potency means the concentration at half of the fitted maximal effect.
Test [11] can be described thus: qHTS assay for identifying genotoxic compounds that show differential cytotoxicity against isogenic chicken DT40 cell lines with known DNA damage response pathways - wild type cell line (AID 743012). Further: nearly all actives have a fitted effect of over 60% in size. Further: potency means the concentration at half of the fitted maximal effect. In short, it runs like this: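 Endpoint: CellTiter-Glo luminescence, 30 min RT. Cells: wild type DT40, 300/well. Exposure: compounds in DMSO, 40 h, 37 C/5% CO2, after ~0.5 h pre-incubation.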

Test [12] in a line: qHTS assay for identifying genotoxic compounds that show differential cytotoxicity against isogenic chicken DT40 cell lines with known DNA damage response pathways - Rev3 mutant cell line (AID 743014). Further: nearly all actives have a fitted effect of over 55% in size. Further: potency means the concentration at half of the fitted maximal effect.
The nature of test [13]: qHTS assay for identifying genotoxic compounds that show differential cytotoxicity against isogenic chicken DT40 cell lines with known DNA damage response pathways - Rad54/Ku70 mutant cell line (AID 743015). Further: nearly all actives have a fitted effect of over 60% in size. Further: potency means the concentration at half of the fitted maximal effect.
Test [14] in a line: qHTS assay to identify small molecule antagonists of the androgen receptor (AR) signaling pathway - cell viability counter screen (AID 743033; further: nearly all actives have a fitted effect of over 45% in size; further: potency means the concentration at half of the fitted maximal effect).
For test [15], the target named is Androgen receptor (Homo sapiens) (UniProt P10275). Briefly: qHTS assay to identify small molecule antagonists of the androgen receptor (AR) signaling pathway (AID 743035; active means well fitted inhibition curve with a large enough effect in the signal ratio in the repeat runs, not every such curve was filed as active; the % refers to the signal ratio; further: potency means the concentration at half of the fitted maximal effect). An outline of the steps:
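R1881 agonist challenge of a HEK293 UAS-beta-lactamase AR reporter line in the presence of compound (16 h, 37C); signal taken as FRET fluorescence after 2 h with LiveBLAzer B/G substrate at room temperature.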

Test [16] has the same target. Briefly: qHTS assay to identify small molecule agonists of the androgen receptor (AR) signaling pathway using the MDA cell line (AID 743040; further: nearly all actives have a fitted effect of over 20% in size). An outline of the steps:
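Stable MMTV-luciferase reporter in MDA-kb2 cells; note the promoter carries GR as well as AR response elements. 16 h compound treatment, 37C, 0% CO2; ONE-Glo luminescence endpoint.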

Test [17] is described as follows: qHTS assay to identify small molecule antagonists of the androgen receptor (AR) signaling pathway using the MDA cell line - cell viability counter screen (AID 743041; further: nearly all actives have a fitted effect of over 45% in size; further: potency means the concentration at half of the fitted maximal effect). In short, it runs like this:
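Using the breast carcinoma line MDA-kb2 AR-luc, test chemicals were co-incubated with R1881 for 16 h; CellTiter-Fluor reagent, added at 15.5 h, provided a fluorescence measure of live cells.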

Test [18] has as its target Androgen receptor (Homo sapiens) (UniProt P10275). In words: qHTS assay to identify small molecule antagonists of the androgen receptor (AR) signaling pathway using the MDA cell line (AID 743042; further: nearly all actives have a fitted effect of over 55% in size; further: potency means the concentration at half of the fitted maximal effect). An outline of the steps:
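Antagonist mode: compounds plus R1881 agonist added to MDA-kb2 AR-luc cells, incubated 16 h at 37C. Luciferase reporter luminescence quantified, with multiplexed CellTiter-Fluor readout for cell viability.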

Test [19] addresses Glucocorticoid receptor (Homo sapiens) (UniProt P04150). In words: qHTS assay to identify small molecule antagonists of the glucocorticoid receptor (GR) signaling pathway (AID 720692; active means well fitted inhibition curve with a large enough effect in the signal ratio in the repeat runs, not every such curve was filed as active; the % refers to the signal ratio; further: potency means the concentration at half of the fitted maximal effect). An outline of the steps: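 Tox21 10K library screened in concentration-response for blockade of dexamethasone (5 nM final)-induced GRE-bla reporter activity in HeLa cells; 18 h treatment, fluorescence read.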

Values joined by “and” are separate entries in the source; they are usually repeats but may differ in a detail not shown here. Equal values may be shown once. A number with no mark means an inactive call. Results filed as inconclusive are left out. Active and inactive are the calls of the source. Unless noted, the call rests on the fitted dose curve; in most records, active means well fitted curve in the direction sought with a large enough effect in the repeat runs; inconclusive means weak or mixed curves; inactive means no such curve, though single readings can be large; an effect the other way counts as inactive or inconclusive.

Chain of Glucocorticoid receptor (Homo sapiens) (P04150 whole entry, looked up): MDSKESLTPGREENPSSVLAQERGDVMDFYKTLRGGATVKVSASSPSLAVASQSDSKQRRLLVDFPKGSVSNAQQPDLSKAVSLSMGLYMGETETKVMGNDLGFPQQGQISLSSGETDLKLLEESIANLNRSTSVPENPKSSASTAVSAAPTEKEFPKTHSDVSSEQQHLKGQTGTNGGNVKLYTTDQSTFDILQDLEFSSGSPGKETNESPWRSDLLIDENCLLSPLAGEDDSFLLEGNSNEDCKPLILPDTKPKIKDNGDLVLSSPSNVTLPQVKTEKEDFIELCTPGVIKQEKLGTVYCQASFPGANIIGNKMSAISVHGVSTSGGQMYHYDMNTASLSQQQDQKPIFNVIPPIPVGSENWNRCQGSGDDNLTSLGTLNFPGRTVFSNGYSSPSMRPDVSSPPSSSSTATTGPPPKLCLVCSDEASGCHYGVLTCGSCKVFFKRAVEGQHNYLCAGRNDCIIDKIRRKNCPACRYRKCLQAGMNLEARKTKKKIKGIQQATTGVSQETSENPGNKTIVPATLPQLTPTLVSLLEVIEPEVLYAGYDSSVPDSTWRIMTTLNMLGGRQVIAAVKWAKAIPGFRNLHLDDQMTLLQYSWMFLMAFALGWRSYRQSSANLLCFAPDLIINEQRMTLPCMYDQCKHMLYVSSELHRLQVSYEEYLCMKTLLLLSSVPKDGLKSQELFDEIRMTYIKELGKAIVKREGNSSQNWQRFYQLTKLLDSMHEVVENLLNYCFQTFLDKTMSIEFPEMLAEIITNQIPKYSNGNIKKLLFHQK
Chain of Androgen receptor (Homo sapiens) (P10275 whole entry, looked up): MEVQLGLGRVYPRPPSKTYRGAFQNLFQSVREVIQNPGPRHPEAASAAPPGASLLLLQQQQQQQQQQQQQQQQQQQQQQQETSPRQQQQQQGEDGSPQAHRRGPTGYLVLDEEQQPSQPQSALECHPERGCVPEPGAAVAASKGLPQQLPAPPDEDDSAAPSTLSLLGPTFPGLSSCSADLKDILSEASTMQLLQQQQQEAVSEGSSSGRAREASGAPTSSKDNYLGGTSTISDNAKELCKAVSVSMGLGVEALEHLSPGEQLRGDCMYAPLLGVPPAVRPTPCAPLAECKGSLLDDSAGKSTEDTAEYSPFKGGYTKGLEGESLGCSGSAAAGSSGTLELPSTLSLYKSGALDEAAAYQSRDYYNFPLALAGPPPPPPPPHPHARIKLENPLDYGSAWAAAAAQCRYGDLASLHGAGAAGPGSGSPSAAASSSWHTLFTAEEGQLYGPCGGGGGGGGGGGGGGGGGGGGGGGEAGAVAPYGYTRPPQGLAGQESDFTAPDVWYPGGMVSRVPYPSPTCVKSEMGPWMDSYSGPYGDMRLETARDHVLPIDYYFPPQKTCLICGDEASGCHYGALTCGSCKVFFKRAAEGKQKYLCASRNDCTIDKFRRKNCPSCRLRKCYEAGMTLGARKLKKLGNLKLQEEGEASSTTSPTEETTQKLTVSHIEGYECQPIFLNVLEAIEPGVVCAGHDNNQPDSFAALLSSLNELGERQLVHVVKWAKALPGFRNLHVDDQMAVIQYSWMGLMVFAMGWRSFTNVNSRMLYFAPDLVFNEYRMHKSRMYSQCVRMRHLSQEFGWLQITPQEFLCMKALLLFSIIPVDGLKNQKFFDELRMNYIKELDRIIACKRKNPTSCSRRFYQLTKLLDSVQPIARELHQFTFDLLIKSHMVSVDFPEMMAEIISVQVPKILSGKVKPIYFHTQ

Consider `CN(C)c1ccc(C(=C2C=CC(=[N+](C)C)C=C2)c2ccc(N(C)C)cc2)cc1`, for which the Potency entry in test [1], in [2], in test [3], in test [4], in test [5] and in test [6] was “inactive” throughout. The Potency result in [7], in [8] and in [9] was “inactive” each time. Further, the Potency is 6.01 µM (active) and 3.45 µM (active) and 9.77 µM (active) in test [10]; 335 nM (active) and 542 nM (active) and 193 nM (active) in [11]; 473 nM (active) and 483 nM (active) and 243 nM (active) in [12]; 422 nM (active) and 483 nM (active) and 193 nM (active) in test [13]; 1.69 µM (active) and 1.37 µM (active) and 347 nM (active) in [14]; 0.347 µM (active) in test [15]. For the same compound, the Potency was 3.35 µM (active) and 7.66 µM (active) and 4.33 µM (active) in test [17]; 2.37 µM (active) and 859 nM (active) and 864 nM (active) in test [18]. The compound was classed as inactive in test [16].
On to `FC(F)(F)c1cccc(Cl)c1`, for which the Potency entry in test [1], in [2], in [3], in [4], in test [5] and in test [6] was “inactive” each time. The Potency entry in test [7], in [8], in test [9], in [19], in [10] and in test [11] was “inactive” throughout. In addition, the Potency entry in test [12], in test [13], in [14], in test [15] and in test [17] was “inactive” throughout. Also, the compound was classed as inactive in test [16].
As for `O=C1CCc2ccc(OCCCCN3CCN(c4cccc(Cl)c4Cl)CC3)cc2N1`, the Potency entry in [1], in [2], in test [3], in test [4], in test [5] and in test [6] was “inactive” each time. Besides, the Potency result in test [7], in [8], in test [9], in test [10], in [14] and in [17] was “inactive” throughout. The Potency was 5.96 µM (active) in test [11], 5.31 µM (active) in [12] and 6.68 µM (active) in test [13].
Consider `COc1ccc2cc1Oc1ccc(cc1)C[C@H]1c3c(cc4c(c3Oc3cc5c(cc3OC)CCN(C)[C@@H]5C2)OCO4)CCN1C`, for which the Potency entry in [1], in test [2], in test [3], in test [4], in test [5] and in test [6] was “inactive” throughout. Further, the Potency entry in test [7], in test [8], in test [9], in test [19], in [10] and in test [18] was “inactive” in each case. Besides, the Potency in [12] and in test [13] was 8.41 µM (active) in each case. Besides, in test [16], the compound was classed as inactive.
Take `CCCCCc1ccc(Cl)cc1`: the Potency result in test [1], in test [2], in [3], in [4], in test [5] and in test [6] was “inactive” throughout. Besides, the Potency result in [7], in test [8], in test [9], in [19], in [10] and in test [11] was “inactive” in each case. For the same compound, the Potency result in test [12], in test [13], in test [14] and in [17] was “inactive” each time.
`C/C=C/C=C/COC(=O)C(C)C`: the Potency entry in [1], in test [2], in [3], in test [4], in test [5] and in [6] was “inactive” each time. For the same compound, the Potency entry in [7], in [8], in test [9], in test [10] and in test [14] was “inactive” each time. Besides, the Potency is 34.7 µM (active) in [19], 13.7 µM (active) in test [11], 13.7 µM (active) in test [12] and 17.2 µM (active) in test [13].
For `CCCCNS(=O)(=O)c1ccc(C)cc1`, the Potency entry in test [1], in test [2], in test [3], in [4], in [5] and in [6] was “inactive” in each case. The Potency result in test [7], in test [8], in [9], in test [10], in [11] and in [12] was “inactive” in each case. Also, the Potency entry in test [13], in [14] and in [17] was “inactive” each time.
